CYP2C19 activ – increases human CYP2C19 enzyme activity. activation factor at 5 µM. 96,000 tested, under 10 active. P33261. recombinant CYP2C19, luciferin-H EGE luminescence; hits give high values; 0 = fully inhibited enzyme, 1 = untreated enzyme. AID 1025;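 active = activation factor of at least 2 at 5 µM in the primary screen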;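 note: 0 = wells with 2.5 mM tranylcypromine and 1 = vehicle-only wells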
Target sequence (P33261 whole entry, looked up): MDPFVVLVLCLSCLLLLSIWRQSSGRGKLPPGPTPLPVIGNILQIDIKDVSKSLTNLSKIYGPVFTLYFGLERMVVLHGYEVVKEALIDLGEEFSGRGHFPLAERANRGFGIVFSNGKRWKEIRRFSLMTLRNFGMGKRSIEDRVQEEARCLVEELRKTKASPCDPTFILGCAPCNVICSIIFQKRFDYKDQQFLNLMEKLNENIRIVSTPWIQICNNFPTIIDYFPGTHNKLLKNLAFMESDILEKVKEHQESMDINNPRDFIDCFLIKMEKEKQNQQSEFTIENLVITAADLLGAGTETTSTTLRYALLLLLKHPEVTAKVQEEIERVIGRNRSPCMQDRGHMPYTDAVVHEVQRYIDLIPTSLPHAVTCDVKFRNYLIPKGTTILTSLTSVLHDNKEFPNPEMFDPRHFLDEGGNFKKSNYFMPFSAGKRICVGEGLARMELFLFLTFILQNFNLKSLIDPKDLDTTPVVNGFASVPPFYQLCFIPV
PostGolgi yeast – growth inhibition of a yeast mutant, post-Golgi transport screen; post-Golgi transport phenotypic cell assay; inhibition, % at 10 µM; hit rate 0.9% among 98,000;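 note: yeast cells grown in 1536-well plates; yeast grown about 18 h at 30C before absorbance read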
PostGolgi ctrl – inhibits growth of the yeast control strain. efflux-deficient yeast background strain, growth absorbance A615, 16 h. inhibition, % at 10 µM. hit rate 5% among 98,000. AID 738
CYP2C9 inh – inhibitors of human CYP2C9 | inhibition, % at 5 µM | hit rate 20% among 96,000 | P11712 | CYP2C9 Supersomes, luciferin-H conversion, luminescence;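 active = blocking of liver enzyme CYP2C9 beyond about 50% at 5 µM, limit read from the data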
CYP2C9 act – increases human cytochrome P450 2C9 activity; P11712; recombinant CYP2C9, luciferin-H conversion, luminescence; hits give high values; factor 1 = untreated enzyme, 0 = blocked; activation factor at 5 µM; hit rate 1.4% among 96,000;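 active = activation factor of 2 or more for CYP2C9 at a 5 µM dose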;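 note: 0 = sulfaphenazole-blocked wells and 1 = vehicle-only wells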
CYP2C19 inhib – human CYP2C19 inhibition. inhibition, % at 5 µM. CYP2C19 Supersomes, luciferin-H EGE luminescence, 30 min. hit rate 21% among 96,000. P33261;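 active = CYP2C19 inhibition above a set limit at 5 µM in the primary screen, cut at about 50% in these data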;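 note: plate controls were negative control wells for no effect and 2.5 mM tranylcypromine positive control for full effect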
Numbers without * were called inactive; . = no result given. The list is not random: actives were taken first. Their share in the collection is about 32%. Cut-off read from the data, not from the text of the source, unless noted: active = inhibition above about 30%; inactive = the rest.

SMILES	CYP2C19 activ	PostGolgi yeast	PostGolgi ctrl	CYP2C9 inh	CYP2C9 act	CYP2C19 inhib
O=C(CCCCCn1c(=O)[nH]c2ccsc2c1=O)N1CCCCC1	.	9	1	.	.	.
O=C(CNC(=O)Cc1ccccc1)NCC(=O)OCc1ccc(C(=O)c2ccccc2)cc1	1	-3	2	21	0.8	2
COc1ccc(C(=O)O)cc1S(=O)(=O)Nc1cccc(C)c1	1.1	-3	6	-10	1.1	-13
Cc1oc(-c2ccccc2F)nc1CS(=O)(=O)CC(=O)N1CCCCCC1	0.7	-6	-3	81*	0.2	28
O=C(Nc1cccc(Br)c1)c1ccn[nH]1	0.8	3	13	-6	1.1	16
COc1ccccc1C1CC(=O)Nc2cc3c(cc21)OCCO3 (stereo unspecified)	0.7	1	7	74*	0.3	33
CCOC(=O)CSc1nc2sc3c(c2c(=O)[nH]1)CC(C)(CC)OC3 (stereo unspecified)	0.8	1	-2	12	0.9	16
O=C(COC(=O)c1cccc2ccccc12)Nc1ncc(C(F)(F)F)cc1Cl	0.6	0	13	24	0.8	42
O=C(c1cc(-c2ccc(Cl)cc2Cl)on1)N1CCN(C(=O)c2ccco2)CC1	0.4	-3	13	26	0.7	58*
CCc1cccc(NC(=O)NC2CCCCC2)c1	1.1	-8	11	-31	1.3	-9
CN1CCN(CC(=O)Nc2ccc(Cl)cc2Cl)CC1	0.5	1	1	-2	1	50
CCS(=O)(=O)c1nc2ccccc2n1Cc1ccccc1Cl	0.1	1	10	62*	0.4	91*
COc1ccccc1OCc1ccc(C(=O)n2nc(C)c(Cl)c2C)o1	0.6	-5	33*	-36	1.4	39
O=C(CCCCCn1c(=O)[nH]c2ccsc2c1=O)NCc1cccs1	0.6	-7	-8	81*	0.2	38
O=C(CCN1CCc2ccccc2C1)c1ccc2c(c1)OCCO2	0.8	-4	11	16	0.8	18
c1cc(CNc2ccc3c(c2)OCO3)ccn1	0.3	1	2	63*	0.4	71*
CN(C)S(=O)(=O)c1cccc(-c2nnc(SCc3cc(Cl)cc4c3OCOC4)n2N)c1	0.6	-8	-3	82*	0.2	43
O=C(c1ccco1)N1CCN(Cc2nc3ccc([N+](=O)[O-])cc3c(=O)n2-c2ccccc2F)CC1	0.7	2	11	29	0.7	28
Clc1ccc(Cl)c(-c2ccc(/C=N/c3ncn[nH]3)o2)c1	1	4	12	-187	2.9*	4
Cc1cc(C)nc(SCC(=O)c2cc3ccccc3oc2=O)n1	0.4	-3	-2	27	0.7	58*
CCOC(=O)CN1C(=O)C(O)=C(C(C)=O)C1c1ccc(F)cc1 (stereo unspecified)	0.9	7	7	11	0.9	5
CCOC(=O)c1ccccc1NC(=O)c1c(O)c2ccccc2n(CC)c1=O	1.1	-4	-10	9	0.9	-5
O=C(CCCCCN1C(=O)c2ccccc2C1=O)NCCc1nc2ccccc2[nH]1	0.1	-7	-4	91*	0.1	95*
CS(=O)(=O)N(CC(=O)NCc1ccccn1)c1ccc2c(c1)OCCO2	1.1	6	-13	-18	1.2	-14
N#CCCN(Cc1cccnc1)C(=O)c1ccc(S(=O)(=O)N2CCOCC2)cc1	1	-5	4	1	1	3
SMILES	CYP2C19 activ	PostGolgi yeast	PostGolgi ctrl	CYP2C9 inh	CYP2C9 act	CYP2C19 inhib
COc1ccc(C(CC(=O)O)NC(=O)COc2ccccc2)cc1 (stereo unspecified)	.	3	11	.	.	.
COc1cc(C(=O)Nc2ccccc2-c2nnn(CC(N)=O)n2)cc(OC)c1OC	1.2	1	6	78*	0.2	-17
N#Cc1nc(-c2cccs2)oc1NCc1ccco1	0.2	3	9	90*	0.1	76*
CC1CCCN(S(=O)(=O)c2cccc(-c3cn4cccnc4n3)c2)C1 (stereo unspecified)	0.7	2	15	24	0.8	27
O=C1C2CC=C(Cl)CC2C(=O)N1CN(Cc1ccco1)CN1C(=O)C2CC=C(Cl)CC2C1=O (stereo unspecified)	0.8	-8	7	33	0.7	24
CCCn1c2c(c(O)c(C(=O)Nc3ccc(OC)cc3)c1=O)CCCC2	0.9	24	30	79*	0.2	6
N#Cc1c(C(F)(F)F)cc(-c2cccc(Cl)c2)[nH]c1=O	1.1	1	21	61*	0.4	-8
CC(=O)Nc1cccc(-c2nnc(SCc3ccccc3C#N)n2C)c1	0.4	-1	0	-6	1.1	62*
O=C(CN1c2cccc3cccc(c23)S1(=O)=O)N1CCOCC1	0.7	4	7	13	0.9	25
Cc1ccccc1S(=O)(=O)Cc1ccc(C(=O)NCCCOC(C)C)o1	0.7	-3	0	29	0.7	29
Cc1ccccc1Cn1c(C(C)O)nc2ccccc21 (stereo unspecified)	0.4	-2	17	-3	1	59*
Cc1nn(-c2ccccc2)c2c1C(=O)N(c1ccccc1)C(=O)C(C)(C)C2	0.9	4	35*	-3	1	14
Cc1ccc(S(=O)(=O)N2CCN(S(C)(=O)=O)C2c2ccccc2)cc1 (stereo unspecified)	0.4	-5	20	46	0.5	64*
O=C(COc1ccc2ccccc2c1)NC1=NCCS1	0.4	-5	-6	-59	1.6	65*
O=C(Cc1ccccc1)NCCCN1CCN(CCCNC(=O)Cc2ccccc2)CC1	1.2	4	1	-11	1.1	-15
COc1ccc(/C=C2/SC(c3ccc(C)cc3)=NC2=O)cc1OC	0.6	9	21	61*	0.4	41
C=CCn1c(SCC(=O)Nc2cc(C)on2)nc2sc3c(c2c1=O)CCCC3	1.2	6	-4	-14	1.1	-15
CCOc1ccc(N(CC(=O)Nc2ccc(C)cc2)S(=O)(=O)c2c(C)noc2C)cc1	1.1	-4	12	18	0.8	-10
O=C1C2ON(c3ccccc3)C(c3cccnc3)C2C(=O)N1c1ccc(Cl)c(Cl)c1 (stereo unspecified)	0.3	11	6	46	0.5	68*
c1ccc2c(-c3nc(-c4ccncc4)no3)cccc2c1	0.1	1	23	23	0.8	89*
NC(=O)c1ccccc1N/C=C/C(=O)c1ccccc1	0.3	6	2	45	0.6	74*
Cc1[nH]c(=O)[nH]c(=O)c1CSc1nnc(CCCCCNC(=O)OC(C)(C)C)o1	1	-5	6	-5	1	2
COC(=O)c1ccc(OC(=O)c2ccco2)cc1	0.9	-7	5	6	0.9	7
Cc1ccc(OCCC(=O)OCC(=O)N2c3ccccc3CC2C)cc1 (stereo unspecified)	1	15	-4	-49	1.5	4
OCCn1c(SC2CCCCC2)nc2ccccc21	0.6	-1	2	16	0.8	39

Assay outcomes (PubChem BioAssay)
